Results on 58 compounds are retold here after PubChem BioAssay AID1224921 (Broad Institute, 2016).

The campaign covered roughly 1,400 compounds. About 350 (25%) were called active. Inconclusive results (about 2%) are left out. These entries were drawn from the full list. Potency and affinity values are given separately. A number with no mark means an inactive call. The rule behind the calls is not given here.

This test in a line: C. difficile growth inhibition, confirmation, 4-point retest (AID 1224921).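 Note: plate controls were DMSO wells for no effect and levofloxacin 16 µg/mL wells for full effect.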 To be noted: Clostridioides difficile clinical isolate growth, OD600, 24 h, stronger effect = lower value; at 30 µM unless noted.
In the case of `C[C@@H]1CN([C@H](C)CO)C(=O)c2cc(NC(=O)Nc3ccc(C(F)(F)F)cc3)ccc2O[C@@H](C)CCCCO[C@@H]1CN(C)Cc1ccc2c(c1)OCO2`, the max activity was 29.4% [at 1.95 µM].
`C[C@@H]1CN([C@H](C)CO)C(=O)c2cc(NC(=O)Nc3ccc(F)cc3)ccc2O[C@@H](C)CCCCO[C@H]1CN(C)Cc1ccc2c(c1)OCO2`: the max activity was -9.48%.
Take `C[C@@H]1CCCCO[C@H](CN(C)Cc2ccc3c(c2)OCO3)[C@H](C)CN([C@@H](C)CO)C(=O)c2cc(NC(=O)Nc3ccc(F)cc3)ccc2O1`: the max activity was 23.7%.
As for `C[C@@H]1CCCCO[C@H](CN(C)Cc2ccc3c(c2)OCO3)[C@@H](C)CN([C@H](C)CO)C(=O)c2cc(NC(=O)Nc3ccc(C(F)(F)F)cc3)ccc2O1`, the max activity was 15.4% [at 1.95 µM].
As for `C[C@H](CO)N1C[C@H](C)[C@H](CN(C)Cc2ccc3c(c2)OCO3)OCCCC[C@H](C)Oc2ccc(NC(=O)Nc3ccc(F)cc3)cc2C1=O`, the figure is -7.04% [at 0.5 µM]; as for `C[C@H](CO)N1C[C@H](C)[C@H](CN(C)Cc2ccc3c(c2)OCO3)OCCCC[C@H](C)Oc2ccc(NC(=O)Nc3ccc(C(F)(F)F)cc3)cc2C1=O`, 31.6% [at 0.5 µM]; as for `CC(C)CC#Cc1ccc2c(c1)O[C@@H](CN(C)CC1CCOCC1)[C@H](C)CN([C@@H](C)CO)S2(=O)=O`, 17.9%.
The value for `CO[C@@H]1CN(C)C(=O)c2ccc(NC(=O)c3nc4ccccc4s3)cc2OC[C@@H](C)N(Cc2cccnc2)C[C@H]1C` was 33.1%.
Consider `CC(C)CC#Cc1ccc2c(c1)O[C@H](CN(C)Cc1ccccc1F)[C@H](C)CN([C@H](C)CO)S2(=O)=O`, for which the max activity is 28.2%.
As to `COc1ccccc1S(=O)(=O)N(C)C[C@H]1OCc2ccccc2-c2c(n(C)c3ccccc23)C(=O)N([C@@H](C)CO)C[C@H]1C`, the max activity is 11.5%.
For the compound `C[C@@H]1CN([C@H](C)CO)S(=O)(=O)c2ccc(-c3ccccc3)cc2O[C@H]1CN(C)Cc1cccnc1`, the max activity was 46%.
As for `CN1CCN(C(=O)C[C@@H]2C[C@@H]3c4cc(NC(=O)Nc5ccc(C(F)(F)F)cc5)ccc4O[C@@H]3[C@H](CO)O2)CC1`, the max activity is 30.1%.
As for `Cc1ccccc1-c1ccc2c(c1)O[C@@H](CN(C)Cc1ccncc1)[C@H](C)CN([C@@H](C)CO)S2(=O)=O`, the figure is 33.1%; as for `CCNC(=O)C[C@@H]1CC[C@H](NC(=O)C2CC2)[C@@H](CO)O1`, -9.17%; as for `O=C(NCC[C@H]1CC[C@@H](NC(=O)C2CCCCC2)[C@@H](CO)O1)Nc1ccc(Cl)cc1`, 15.3% [at 8 µM].
In the case of `O=C(Nc1ccc2c(c1)OCO2)N[C@H]1CC[C@H](CCNC(=O)C2CC2)O[C@@H]1CO`, the max activity is -10.4% [at 1.95 µM].
Regarding `O=C(NCC[C@@H]1CC[C@H](NC(=O)C2CCCCC2)[C@@H](CO)O1)Nc1ccc(Cl)cc1`, the max activity was 16.1% [at 8 µM].
The value for `C[C@@H]1CN([C@@H](C)CO)S(=O)(=O)c2ccc(C#CC3CC3)cc2O[C@H]1CN(C)Cc1ccncc1` was 53.6%.
For `C[C@@H]1CN([C@@H](C)CO)S(=O)(=O)c2ccc(C3=CCCC3)cc2O[C@H]1CN(C)Cc1ccncc1`, the max activity was 8.26%.
As for `CCCN1[C@@H]2c3ccc(/C=C/c4ccccc4)c(=O)n3C[C@H]1[C@H](CO)[C@H]2C(=O)NCC1CC1`, the figure is 3.29%; as for `O=C(Nc1ccc2c(c1)[C@@H]1C[C@H](CC(=O)N3CCc4ccccc4C3)O[C@H](CO)[C@@H]1O2)NC1CCCC1`, -11.8%; as for `CC(C)[C@H](C)NC(=O)N(C)C[C@@H]1OCc2ccccc2-c2ccccc2C(=O)N([C@H](C)CO)C[C@H]1C`, -14.1% [at 8 µM].
The value for `CCC(=O)Nc1ccc2c(c1)C(=O)N(C)C[C@H](OC)[C@@H](C)CN(C(=O)CN1CCOCC1)[C@H](C)CO2` was -15.4% [at 1.95 µM].
Turning to `CCCNC(=O)Nc1ccc2c(c1)C(=O)N(C)C[C@@H](OC)[C@H](C)CN(CCC(F)(F)F)[C@@H](C)CO2`, the max activity is 17.1%.
For `CO[C@@H]1CN(C)C(=O)c2cc(NC(=O)c3cccc(F)c3)ccc2OC[C@H](C)N(C(C)=O)C[C@H]1C`, the max activity is -16.4% [at 0.5 µM].
As for `CCCN1C[C@H](C)[C@@H](OC)CN(C)C(=O)c2cc(NC(=O)Nc3ccccc3F)ccc2OC[C@H]1C`, the figure is -17.1% [at 8 µM]; as for `Cc1noc(C)c1NC(=O)N[C@H]1CC[C@@H](CC(=O)Nc2ccc(-c3ccccc3)cc2)O[C@@H]1CO`, 28.3% [at 35 µM]; as for `O=C(O)C[C@H]1C[C@@H]2c3cc(NC(=O)c4ccc5c(c4)OCO5)ccc3O[C@@H]2[C@H](CO)O1`, -10.2% [at 0.5 µM].
As for `CCNC(=O)C[C@H]1CC[C@H](NC(=O)C2CC2)[C@@H](CO)O1`, the figure is -15.8% [at 8 µM]; as for `CCNC(=O)C[C@H]1CC[C@@H](NC(=O)C2CC2)[C@H](CO)O1`, -5.49% [at 1.95 µM].
As for `CO[C@@H]1CN(C)C(=O)c2ccc(NC(=O)Nc3cccc(Cl)c3)cc2OC[C@@H](C)N(C(=O)Nc2c(C)noc2C)C[C@H]1C`, the figure is -7.11% [at 0.5 µM]; as for `C[C@@H]1CN([C@@H](C)CO)S(=O)(=O)c2ccc(C3=CCCCC3)cc2O[C@@H]1CN(C)Cc1ccncc1`, 54.5%.
In the case of `CCS(=O)(=O)Nc1ccc2c(c1)C(=O)N(C)C[C@H](OC)[C@@H](C)CN(C(C)=O)[C@@H](C)CO2`, the max activity is -9.47% [at 1.95 µM].
The value for `CO[C@@H]1CN(C)C(=O)c2cc(NC(C)=O)ccc2OC[C@H](C)N(Cc2nccs2)C[C@H]1C` was 10.1%.
Regarding `CO[C@H]1CN(C)C(=O)c2cc(NC(C)=O)ccc2OC[C@H](C)N(CC2CCCCC2)C[C@H]1C`, the max activity was 16.4%.
The value for `C[C@@H]1CN([C@H](C)CO)S(=O)(=O)c2ccc(C#CC3(O)CCCC3)cc2O[C@@H]1CN(C)C(=O)Nc1ccc(F)cc1` was 21.5%.
Turning to `O=C(C[C@@H]1C=C[C@@H](NC(=O)Cc2cccnc2)[C@H](CO)O1)Nc1ccccc1`, the max activity is -12.6%.
As to `COc1ccccc1S(=O)(=O)N[C@@H]1C=C[C@H](CC(=O)N2CCCCC2)O[C@H]1CO`, the max activity was -12.3% [at 8 µM].
As for `O=C(C[C@@H]1C[C@H]2c3cc(NC(=O)Nc4ccccc4)ccc3O[C@H]2[C@@H](CO)O1)NC1CCCC1`, the figure is -18%.
For `Cc1ccc(-c2ccc3c(c2)O[C@H](CN(C)Cc2cccnc2)[C@H](C)CN([C@@H](C)CO)S3(=O)=O)cc1`, the max activity is 32.9%.
Consider `CC(=O)N(C)C[C@@H]1Oc2ncc(C#Cc3ccc(F)cc3)cc2C(=O)N([C@H](C)CO)C[C@H]1C`, for which the max activity is 21.7%.
Regarding `CO[C@H]1CN(C)C(=O)c2ccc(NC(=O)Nc3cccc(Cl)c3)cc2OC[C@H](C)NC[C@@H]1C`, the max activity was -12.1% [at 8 µM].
The value for `CO[C@H]1CN(C)C(=O)c2ccc(NC(=O)Nc3cccc(Cl)c3)cc2OC[C@@H](C)NC[C@@H]1C` was 37.7%; that for `C[C@@H]1CN([C@H](C)CO)C(=O)c2cc(NC(=O)CCCN(C)C)ccc2O[C@@H](C)CCCCO[C@@H]1CN(C)Cc1ccc(C(F)(F)F)cc1` was 6.03% [at 35 µM].
As for `C[C@@H]1CN([C@H](C)CO)C(=O)c2cc(NC(=O)Nc3cccc4ccccc34)ccc2O[C@@H](C)CCCCO[C@H]1CN(C)C(=O)c1ccccc1`, the figure is 24.4%.
For `CO[C@@H]1CN(C)C(=O)c2ccc(NC(C)=O)cc2OC[C@@H](C)N(C(=O)CN(C)C)C[C@H]1C`, the max activity was -8.17%.
The value for `CCCC(=O)Nc1ccc2c(c1)C(=O)N(C)C[C@@H](OC)[C@@H](C)CN(Cc1ccc(F)cc1)[C@H](C)CO2` was 20.9%; that for `COc1ccc(-c2cnc3c(c2)C(=O)N([C@H](C)CO)C[C@H](C)[C@@H](CN(C)Cc2ccc(C(=O)O)cc2)O3)cc1` was -17.6% [at 2.1 µM]; that for `CO[C@H]1CN(C)C(=O)c2cc(NC(=O)c3nc4ccccc4s3)ccc2OC[C@H](C)N(Cc2ccncc2)C[C@@H]1C` was 20%.
The value for `CCC(=O)N1C[C@@H](C)[C@@H](OC)CN(C)C(=O)c2ccc(NC(=O)Nc3ccccc3)cc2OC[C@H]1C` was -13.3% [at 1.95 µM]; that for `COCC(=O)N(C)C[C@H]1Oc2cc(C#Cc3ccccc3)ccc2S(=O)(=O)N([C@H](C)CO)C[C@H]1C` was 35.4%; that for `CCS(=O)(=O)Nc1ccc2c(c1)C(=O)N(C)C[C@@H](OC)[C@@H](C)CN(CC1CCCC1)[C@@H](C)CO2` was -10.9% [at 0.5 µM].
As for `Cc1ccc(-c2ccc3c(c2)O[C@@H](CN(C)Cc2cccnc2)[C@@H](C)CN([C@H](C)CO)S3(=O)=O)cc1`, the figure is 26.8%; as for `CN1CCN(C(=O)C[C@@H]2C[C@@H]3c4cc(NC(=O)Cc5ccncc5)ccc4O[C@@H]3[C@H](CO)O2)CC1`, 13.2%; as for `O=C(N[C@@H]1C=C[C@@H](CC(=O)N2CCOCC2)O[C@@H]1CO)c1cccc(F)c1`, -15.3% [at 1.95 µM].
Regarding `C[C@H](CO)N1C[C@H](C)[C@H](CN(C)C(=O)Nc2ccc(F)cc2)Oc2ncc(-c3cc4ccccc4o3)cc2C1=O`, the max activity is 26.1%.
`COc1ccccc1S(=O)(=O)N[C@H]1C=C[C@@H](CC(=O)N2CCCCC2)O[C@H]1CO`: the max activity is -12.3%.
The value for `COc1ccc(CNC(=O)C[C@H]2C[C@@H]3c4cc(NC(=O)NC5CCCC5)ccc4O[C@@H]3[C@@H](CO)O2)cc1` was -9.75%.
